Compounds with a hit are over-represented: about 3.4% of the library has one in this group of screens.
MITF primary: MITF inhibitors, primary screen, biochemical, AlphaScreen, human. Microphthalmia-associated transcription factor (Homo sapiens), O75030. inhibition, % at 2.6 µM. 0.91% of 650,000 active. AlphaScreen MITF homodimerization, bead proximity signal; in the data active = inhibition above about 50%;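 note: 0% = vehicle wells with protein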
GPR151 activ: activators of human GPR151, primary screen, cell-based, PathHunter beta-arrestin, luminescence. activation, % at 11.2 µM. 1% of 650,000 active. G-protein coupled receptor 151 (Homo sapiens), Q8TDV0. AID 1508602, 2020. PathHunter beta-arrestin GPR151 cells; in the data active = activation above about 4.9%;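 note: 0% = median of compound wells and 100% = cells with positive control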
FBW7 act: FBW7 E3 ligase activators, primary screen, biochemical, AlphaScreen, human | AlphaScreen FBW7–phospho-cyclin E peptide binding, activator screen | F-box/WD repeat-containing protein 7 (Homo sapiens), Q969H0 | 0.13% of 650,000 active | normalized activity (activation), % at 26.1 µM; in the data active = normalized activity above about 1.9%;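 note: purified mutant Fbw7 with reduced substrate affinity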
Target sequence (Q969H0 whole entry, looked up): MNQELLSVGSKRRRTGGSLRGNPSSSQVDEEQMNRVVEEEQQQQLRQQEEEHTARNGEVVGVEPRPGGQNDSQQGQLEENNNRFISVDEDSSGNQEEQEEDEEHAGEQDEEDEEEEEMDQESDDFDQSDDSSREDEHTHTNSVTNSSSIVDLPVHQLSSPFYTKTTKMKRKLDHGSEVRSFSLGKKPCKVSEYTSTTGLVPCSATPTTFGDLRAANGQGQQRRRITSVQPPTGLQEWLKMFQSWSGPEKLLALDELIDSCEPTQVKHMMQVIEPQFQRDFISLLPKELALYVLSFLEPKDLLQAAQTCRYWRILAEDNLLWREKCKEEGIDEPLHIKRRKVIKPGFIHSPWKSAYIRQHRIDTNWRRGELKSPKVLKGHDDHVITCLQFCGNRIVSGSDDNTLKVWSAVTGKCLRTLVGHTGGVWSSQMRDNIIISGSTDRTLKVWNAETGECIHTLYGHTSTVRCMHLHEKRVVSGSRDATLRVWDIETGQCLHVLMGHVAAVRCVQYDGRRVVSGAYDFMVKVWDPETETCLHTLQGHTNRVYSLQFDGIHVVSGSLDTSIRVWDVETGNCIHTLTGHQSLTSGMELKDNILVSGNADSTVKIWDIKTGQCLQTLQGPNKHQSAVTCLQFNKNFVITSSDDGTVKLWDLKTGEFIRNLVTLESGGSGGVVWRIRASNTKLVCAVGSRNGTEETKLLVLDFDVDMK
TEAD-YAP block: TEAD-YAP interaction inhibition, primary screen, TEAD-YAP interaction inhibitor project, luminescence, HEK-TIYL cells; inhibition, % at 9.12 µM; 1.4% of 640,000 active; TEAD-Gal4/YAP UAS-luciferase luminescence; AID 1259422, 2018; in the data active = inhibition above about 32%;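 note: 0% = median of test compound wells and 100% = reference inhibitor wells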
MITF confirm: MITF inhibitors, retest of hits, confirmation, biochemical, AlphaScreen, triplicate | shares compounds with MITF primary | AlphaScreen MITF homodimerization, biotin/His-MITF beads | inhibition, % at 2.6 µM | 16% of 4,700 active;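 active = inhibition above a cutoff derived from the DMSO control wells, cut at about 28% in these data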;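 note: 0% = MITF dimer wells with DMSO only; inhibitors lower the bead chemiluminescence by keeping MITF from dimerizing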
AlphaScreen DR: AlphaScreen optical interference compounds, dose response, counter-screen, biochemical, HTS | shares compounds with MITF primary | AlphaScreen optical interference counterscreen, cell-free | IC50, µM | 6% of 480 active | AID 1259373, 2018; call rule not given here
AlphaScreen intf2: AlphaScreen optical interference compounds, counter-screen for MITF inhibitor project, biochemical, triplicate; inhibition, % at 2.6 µM; LysRS AlphaScreen counterscreen, signal interference; shares compounds with MITF primary; AID 1259376, 2018; 7.6% of 4,700 active;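 active = inhibition above a cutoff derived from the DMSO control wells, cut at about 30% in these data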
An asterisk follows results filed as active; x = not tested or not shown.

SMILES	MITF primary	GPR151 activ	FBW7 act	TEAD-YAP block	MITF confirm	AlphaScreen intf2	others
CCCCC1CCC(C(=O)Nc2c3c(nn2-c2cccc(Cl)c2)CSC3)CC1 (stereo unspecified)	0.2	1.3	0.0	1.8	x	x
C=CCNCCOCCOc1ccc(C)cc1Br	59.9*	-0.3	0.1	-19.7	8.6	12.3
C=CCN1C(=O)/C(=C/c2ccco2)S/C1=N/S(=O)(=O)c1ccc(Cl)cc1	87.0*	2.4	0.0	-11.9	13.3	16.8
CC(=O)N1CCN(Cc2ccc3c(c2)CN(C(=O)c2cccc(C)n2)CCO3)CC1	3.2	1.3	0.0	4.2	x	x
Clc1ccc(CN2CCN(Cc3ccccn3)CC2)cc1	62.7*	-0.8	-0.1	-29.1	-5.7	0.0
COc1cccc(-c2ccc(=O)n(CC(=O)NCC3CCCO3)n2)c1 (stereo unspecified)	50.5*	-1.0	0.4	2.8	13.7	11.1
C=CCc1ccc(OCCCCN2CCNCC2)c(OC)c1	66.6*	2.5	-0.1	-11.1	6.2	1.1
O=C(CNCCN1CCOCC1)Nc1ccc(OC(F)(F)F)cc1	60.0*	-0.9	0.7	-0.1	-1.6	-9.7
COc1ccccc1N1CCN(C(=O)CN2CCN(C)CC2)CC1	54.4*	4.6	0.3	13.9	1.8	-0.9
C=CCc1cc(OC)ccc1OCCN1CC(C)OC(C)C1 (stereo unspecified)	63.9*	0.0	-0.4	-0.6	19.9	36.5*
Cc1ccccc1CC(=O)N1CCC(C2(CCCc3ccccc3)NC(=O)NC2=O)CC1 (stereo unspecified)	-5.3	-0.1	0.1	-3.5	x	x
Cc1ccc(C2CC(c3cccs3)=NN2C(=O)CSc2nnc(CNC(=O)COc3ccccc3)n2-c2cccc(C)c2C)cc1 (stereo unspecified)	-9.8	-0.5	-0.1	-1.1	x	x
COc1ccc(S(=O)(=O)Nc2ccccc2SC)cc1C	-5.9	1.4	0.1	-7.4	x	x
O=C(c1ccc2c3c(cccc13)CC2)C1CCCN(C(=O)c2cn[nH]c2)C1 (stereo unspecified)	8.3	-0.4	-0.1	-7.2	x	x
CCOC(=O)C1C(=O)C=C(c2cccc(OC)c2)CC1c1ccccc1C (stereo unspecified)	-4.1	0.8	0.2	8.7	x	x
c1ccn2cc(CN3CCOCC3)nc2c1	1.1	0.1	0.2	16.1	x	x
O=C(Cc1ccccc1)N/N=C/c1cccc2ccccc12	9.1	1.4	0.0	0.7	x	x
O=C(O)CCN(CCC(=O)O)c1ccc(O)cc1	68.9*	1.9	-0.7	-19.3	47.9*	-10.3	AlphaScreen DR=>6.48
C=CCOC(=O)C1C(c2ccccc2)c2c([nH][nH]c2=O)CC1(C)O (stereo unspecified)	-6.3	-0.4	-0.2	-5.9	x	x
COc1cc(C2C(C(C)=O)=C(O)C(=O)N2Cc2ccco2)ccc1O (stereo unspecified)	2.5	0.4	0.1	-2.4	x	x
O=C1C(Cl)=C(Nc2cccc(O)c2)C(=O)N1c1ccccc1Cl	16.3	-0.4	0.5	2.9	x	x
O=C(O)c1cc(-n2cccc2)ccc1Cl	78.7*	1.2	-0.8	1.3	64.1*	-2.3	AlphaScreen DR=>6.48
Cc1ccc(CN2CCN(C3CCCC3)CC2)cc1	38.2	1.2	-0.1	0.6	x	x
COc1ccc(/C=C2\C(=O)N(c3cccc(Cl)c3)N=C2C)cc1[N+](=O)[O-]	-2.5	0.9	-0.1	-4.9	x	x
CCOC(=O)N1CCN(C(=O)C2CCN(Cc3cc(OC)ccc3OC)CC2)CC1	40.8	-0.1	0.0	3.2	x	x
SMILES	MITF primary	GPR151 activ	FBW7 act	TEAD-YAP block	MITF confirm	AlphaScreen intf2	others
O=[N+]([O-])c1cccc(CN2CCC(N3CCCCC3)CC2)c1	57.1*	-1.0	0.3	-38.1	-13.9	-5.0
N#C/C(=C\c1nn(CCO)c(N)c1C#N)c1ccc(Cl)cc1Cl	63.3*	-0.3	0.1	-1.6	-6.0	-1.1
O=C1NC(=O)N(c2ccccc2)C(=O)/C1=C\c1ccc(-c2ccc([N+](=O)[O-])cc2)o1	1.6	-0.7	-0.1	-4.3	x	x
NC(=O)c1ccccc1NC(=O)c1cc2ccccc2oc1=O	5.0	-0.2	0.1	-39.9	x	x
NS(=O)(=O)c1ccc(CCNC(=O)CNS(=O)(=O)c2cccs2)cc1	79.7*	-0.9	0.0	5.9	-5.3	5.1
Cc1ccccc1CN1CCN(Cc2ccccn2)CC1	79.5*	1.3	0.0	-14.5	13.4	21.1
COc1ccc(/C=C2\SC(=O)N(CO)C2=O)c(OC)c1	15.4	2.1	0.0	-10.8	x	x
O=[N+]([O-])c1ccccc1CN1CCC(N2CCN(c3ccccc3)CC2)CC1	82.8*	0.3	-0.1	1.5	2.4	5.0
COc1cc(CN2CCC(O)CC2)cc(Br)c1O	39.2	0.4	-0.3	-8.3	x	x
COc1ccc(OC)c(NC(=O)CN2CCN(Cc3ccccc3)CC2)c1	61.6*	1.9	-0.3	6.3	8.5	16.3
COc1cccc(CNC(=O)c2cc3c(C)nc4ccccc4c3o2)c1	2.5	0.3	-0.1	25.3	x	x
O=C1CCCN1CCCNc1ccc(Cl)nn1	83.7*	-1.5	-0.2	0.8	7.6	9.0
O=C(c1cc(-c2ccccc2)nc2ccccc12)N1CCN(c2ccccc2)CC1	-5.3	0.4	-0.1	6.9	x	x
COc1cccc(OC)c1OCCCCN1CCCC1	52.5*	-0.2	0.5	5.8	-7.8	-10.4
C=CCc1cc(Cl)ccc1OCCCN1CCN(C)CC1	79.2*	0.7	0.4	7.4	4.0	10.0
CCCn1c2ccccc2c2nnc(SCC(=O)Nc3c(C(=O)OCC)cnn3-c3ccccc3)nc21	3.9	0.1	-0.2	5.7	x	x
COC(=O)Cc1[nH]nc2c1C1(C(=O)Nc3ccccc31)C(C#N)=C(N)O2 (stereo unspecified)	66.3*	-0.1	-0.1	-6.3	10.8	-1.9
COc1ccc(S(=O)(=O)N2CCC(N3CCC(C)CC3)CC2)cc1	54.6*	-0.7	0.0	1.5	34.3*	0.3	AlphaScreen DR=>6.48
c1ccc(CCCN2CCN(Cc3ccncc3)CC2)cc1	68.7*	0.1	0.0	6.4	-9.1	-7.3
CC1(C)COC(=O)/C1=N/Nc1ccc([N+](=O)[O-])cc1	7.1	-0.4	0.0	-8.1	x	x
N#CC1=C(N)n2c(s/c(=C\c3ccco3)c2=O)=C(C#N)C1c1ccco1 (stereo unspecified)	56.2*	-0.3	-0.7	10.9	42.2*	4.8	AlphaScreen DR=>6.53
COc1ccc(C2=NS(=O)(=O)N(C)C(C(=O)Nc3ccc(F)cc3F)=C2)cc1OC	-3.1	0.2	-0.1	22.8	x	x
COC(=O)c1ccc2nc(C)cc(Nc3ccc(OC)cc3)c2c1	5.1	-0.4	0.1	-5.8	x	x
CN(C1=C(NCCO)C(=O)c2ccccc2C1=O)c1ccccc1	24.0	-0.4	-0.2	2.7	x	x
CCN1CCC(CCc2ccc(NC(=O)c3cnccn3)cc2)C(C)C1 (stereo unspecified)	10.6	-0.5	-0.1	-65.5	x	x

Source: PubChem (The Scripps Research Institute Molecular Screening Center)
